{
  "source": "PubChem BioAssay",
  "data": [
    {"test_system": "Noggin (protein binding on small-molecule microarray)", "test": "small molecules binding Noggin protein – biochemical, 635/667 nm fluorescence, primary screen (AID 1095);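 note: score merges 667 nm feature fluorescence with signal to noise over triplicate slides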", "conditions": "635 nm fluorescence, higher = more signal", "values": [
      {"smiles": "C[C@@H]1CC[C@H]2C(=O)N3[C@@H](CC[C@@H](C)[C@@H]3c3cccc(N4CCOCC4)c3)C(=O)N2[C@H]1c1cccc(N2CCOCC2)c1", "composite z-score": 0.252},
      {"smiles": "O=C1c2ccccc2[C@](Cc2ccccc2I)(C(=O)O)[C@H](c2ccc(CO)cc2)N1C1CCCCC1", "composite z-score": 0.597},
      {"smiles": "COCCCNC(=O)[C@@]1(c2ccc([N+](=O)[O-])cc2)CC(=O)N(C2CCCCC2)[C@@H]1c1ccc(CO)cc1", "composite z-score": -0.836},
      {"smiles": "C=C(C(=O)CC[C@H](OC(=O)c1ccccc1-c1ccccc1C(=O)O)c1ccc(CO)o1)C(C)C", "composite z-score": 1.67},
      {"smiles": "CSCC[C@@H]1NC(=O)CC=C[C@@H](C)COC(=O)[C@H](CCSC)NC(=O)CC=C[C@@H](C)COC1=O", "composite z-score": 0.877},
      {"smiles": "CC1=C([C@H](O)CCc2ccccc2)[C@H](CO)[C@@H]2C(=O)N(Cc3ccccc3)C(=O)[C@@H]2C1", "composite z-score": 0.932},
      {"smiles": "CO[C@H]1COC(=O)[C@@H](C)NC(=O)CC=C[C@@H](C)[C@H](OC)COC(=O)CC=C[C@@H]1C", "composite z-score": 1.52},
      {"smiles": "CC(C)NC(=O)[C@@]1(Cc2ccccc2I)c2ccccc2C(=O)N(C2CCCCC2)[C@H]1c1ccc(CO)cc1", "composite z-score": 0.128},
      {"smiles": "O=C1O[C@@H](c2ccccc2)[C@@H](c2ccccc2)N2[C@@H](c3ccccc3OCCO)[C@]3(C(=O)Nc4ccc(C#CC5=CCCCC5)cc43)[C@@H](C(=O)O)[C@H]12", "composite z-score": 0.269},
      {"smiles": "O=C1O[C@@H](c2ccccc2)[C@@H](c2ccccc2)N2[C@@H](c3ccc(OCCO)cc3)[C@]3(C(=O)Nc4ccc(C#CCCO)cc43)[C@@H](C(=O)N3CCN(c4ncccn4)CC3)[C@H]12", "composite z-score": 1.24}
    ]}
  ]
}
